From PubChem BioAssay AID878 (University of Pittsburgh Molecular Library Screening Center, 2007)
The campaign covered roughly 200,000 compounds. About 65 (0.03%) were called active.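 How the source made its calls: active means activation of at least 50% relative to the plate's high and low controls in the primary single-dose screen; inactive means activation below 50%.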 The list comes from a sample in which actives are over-represented; it also holds similar structures and randomly drawn compounds.

Assay: compounds producing H2O2 with reducing agent – biochemical, NIH compound library profiling, artefact control for MLSCN library redox annotation, primary screen (AID 878);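 further: compound incubated with DTT at 0.8 mM final as the reducing agent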
Conditions: DTT-dependent redox cycling H2O2, phenol red/HRP absorbance; at 10 µM; active compounds read high; 100% = 100 µM peroxide control, 0% = buffer

activation, inactive:
CCCCNC(=O)CCn1c(=O)c2ccccc2n(Cc2cc(C)ccc2C)c1=O 0.21%, COC(=O)c1ccccc1NS(=O)(=O)c1ccc2[nH]c(=O)[nH]c2c1 0.27%, COc1cc(CN2CCN(Cc3ccc(C)cc3)CC2)c([N+](=O)[O-])cc1OC -0.34%, Cc1ccc(C(C)(C)C)c(OCCCCN2CCCC2)c1 0.04%, CCN(CC)c1ccc([N+](=O)[O-])cc1C(=O)O 0.13%, C=CCn1c2ccccc2c2nnc(SCc3[nH]c(=O)[nH]c3C(=O)CCCCC(=O)OCC)nc21 0.68%, CNC(=O)C(=O)N/N=C/c1ccccn1 0.83%, CCC(NC(=O)c1ccccc1NC(=O)c1ccccc1)C(=O)NNC(=O)CSc1nc2ccccc2o1 (stereo not given) -0.15%, COc1ccc(C(=O)Nc2sc(C)c(C)c2CN2CCOCC2)cc1 -0.23%, CCN1CCN(CC(=O)c2cc(OC)c(OC)c(OC)c2)CC1 -2.87%, Cc1cc(C)c(C#N)c(SCC(=O)Nc2ccccc2)n1 0.39%, Cc1ccc(OCC(=O)Nc2cccc3c2CCCC3)cc1C 1.68%, Cc1cc(C)cc(NC(=O)N2CCCCCCC2)c1 -0.28%, O=C(Nc1cccc(S(=O)(=O)N2CCCCC2)c1)c1ccc2c(c1)OCO2 -0.11%, Cc1cc(NC(=O)CN2C(=O)NC(CCc3ccccc3)C2=O)no1 (stereo not given) -0.88%, CCc1cccc(OC2OC(CO)C(O)C(O)C2NC(C)=O)c1 (stereo not given) -0.96%, COC(=O)/C(C#N)=C/c1occc1C -0.05%, O=C(N/N=C/c1ccco1)c1ccc(C(=O)N/N=C/c2ccco2)o1 -0.77%, CCOc1cc(NC(=S)NCCCOC)c(OCC)cc1NC(=O)c1ccco1 -0.65%, Cc1ccc(-n2c(C)cc(/C=N\NC(=O)CC(=O)NC(C)C)c2C)cc1 0.08%, CN(C)CCCO/N=C(\c1ccccc1)c1ccncc1 0.18%, COc1ccc(CCNC(=O)/C(C#N)=C2\N=C(NC(=O)c3cccs3)c3ccccc32)cc1 0.35%, Cc1ccc(NC(=O)c2oc(=O)c3ccccc3c2-c2ccccc2)c(C)c1 -0.2%, COC(=O)/C=C\C(=O)Nc1cccc([N+](=O)[O-])c1 0.27%, CC(=O)N1Cc2ccccc2CC1C(=O)O (stereo not given) 0.61%
